Bioassay records: PubChem, The Scripps Research Institute Molecular Screening Center
In the library only some 2.8% were active in any assay of this set; here they are far more common.
rCAG binder: binders of r(CAG) RNA repeats, primary screen, biochemical, fluorescence. r(CAG) RNA repeat, TO-PRO-1 dye displacement fluorescence. inhibition, % at 3 µM. hit rate 1.3% among 370,000;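 active = inhibition above the plate cutoff, the mean of all test compounds on that plate plus 3 SD, cut at about 35% in these data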;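 also: 0% = DMSO alone and 100% = 100 µM mitoxantrone as full dye displacement; higher means more dye released from RNA so lower well fluorescence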
MsrA act: bovine MsrA enzyme activators, primary screen, biochemical, absorbance, HTS. Methionine sulfoxide reductase A (Bos taurus). purified bovine MsrA, absorbance read-out. activation, % at 10.6 µM. hit rate 0.3% among 360,000; in the data active = activation above about 7.5%;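 also: 0% = vehicle and 100% = reference activator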
MsrA inh: bovine MsrA enzyme inhibitors, primary screen, biochemical, absorbance, HTS | inhibition, % at 15.5 µM | Methionine sulfoxide reductase A (Bos taurus) | AID 651718, 2012 | hit rate 0.75% among 360,000 | purified bovine MsrA, absorbance read-out; in the data active = inhibition above about 4.5%;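 also: 0% = vehicle wells with enzyme and 100% = reference inhibitor wells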
sPLA2-III inh: human group III sPLA2 inhibitors, primary screen, biochemical, QFRET, BODIPY PC-A2 liposome substrate; QFRET BODIPY PC-A2 liposome hydrolysis, fluorescence; inhibition, % at 12.2 µM; hit rate 0.56% among 370,000; AID 743126, 2013;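 active = inhibition above mean plus 3 SD of compounds lying within the high and low control bounds, cut at about 19% in these data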;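 also: 0% = median of test compound wells and 100% = no enzyme DMSO wells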
Target sequence (Q9NZ20 whole entry, looked up): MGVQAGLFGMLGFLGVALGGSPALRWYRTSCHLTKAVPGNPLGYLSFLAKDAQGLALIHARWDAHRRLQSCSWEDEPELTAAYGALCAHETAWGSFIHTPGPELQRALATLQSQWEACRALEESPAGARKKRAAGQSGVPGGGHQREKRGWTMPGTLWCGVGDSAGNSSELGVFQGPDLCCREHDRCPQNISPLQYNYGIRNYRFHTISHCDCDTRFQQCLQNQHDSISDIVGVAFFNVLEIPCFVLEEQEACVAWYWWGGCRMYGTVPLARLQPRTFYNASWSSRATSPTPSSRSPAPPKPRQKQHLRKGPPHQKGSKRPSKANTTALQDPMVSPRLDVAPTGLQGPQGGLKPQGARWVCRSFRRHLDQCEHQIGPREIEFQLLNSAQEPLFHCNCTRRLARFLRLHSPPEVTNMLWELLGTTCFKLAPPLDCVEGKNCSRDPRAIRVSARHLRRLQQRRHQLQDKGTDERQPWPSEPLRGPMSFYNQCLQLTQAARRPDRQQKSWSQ
MsrA act confirm: bovine MsrA activators, retest, confirmation, biochemical, absorbance, HTS; shares compounds with MsrA act; purified bovine MsrA, absorbance read-out; activation, % at 10.6 µM; hit rate 12% among 1,000; AID 602270, 2012; in the data active = activation above about 4%;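 also: enzyme coupled to thioredoxin and thioredoxin reductase with NADPH; 0% = vehicle wells and 100% = reference activator wells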
* hit, by the source's call; . = no result shown.

SMILES	rCAG binder	MsrA act	MsrA inh	sPLA2-III inh	MsrA act confirm
COc1cc2c(cc1OC)C(c1ccccc1)N(C(=O)c1ccco1)CC2 (configuration not stated)	2.2	-1.5	1.2	6.9	.
CC(=O)NNC(=S)NC(=O)c1ccccc1	-2.5	8.3*	1.8	5.4	0.5
OCCNc1nc(SCc2ccccc2)nc2sc3c(c12)CCC3	15.8	14.4*	0.1	-5.5	-1.9
CC1CN(C2CC(C)(C)NC(C)(C)C2)CCC1=O (configuration not stated)	-2.7	-0.1	1.1	10.2	.
COc1ccc(C2Nc3ccccc3C(=O)N2NC(C)=O)c(OC)c1 (configuration not stated)	-3.5	-2.7	0.3	-0.2	.
CCC(C)(C)n1nnnc1CN(Cc1cccs1)Cc1cc2cc(OC)ccc2[nH]c1=O	-3.9	7.7*	1.5	-9.6	-2.8
Cc1ccc(OCC(=O)Nn2c(C)nc3ccccc3c2=O)c(C(C)C)c1	3.8	8.2*	0.4	-10.3	-2.9
CC(C)c1ccc(/C=N/NC(=O)c2ccccc2Cl)cc1	-6.5	13.0*	1.2	3.4	-3.6
c1ccc(-n2cnc3cc(NCc4ccco4)ccc32)cc1	-2.4	9.5*	0.0	10.5	1.1
CCN(CC)c1ccc2nc3ccccc3[n+](CC)c2c1	.	33.6*	.	.	19.2*
S=c1[nH]nc(-c2ccncc2)n1Cc1ccccc1	-0.5	8.5*	0.9	11.3	0.7
O=C(CSc1ncnc2c1oc1ccccc12)Nc1cccc(C(F)(F)F)c1	2.0	8.8*	0.3	-3.7	-1.8
c1ccc(-c2cc3c(N4CCOCC4)ncnc3s2)cc1	7.5	8.0*	2.3	-7.8	-3.1
COc1cc2c(cc1OC)C(=O)C(Br)CC2 (configuration not stated)	.	13.8*	.	.	-3.1
COc1cccc(-c2cc(C(=O)Nc3c(C)n(C)n(-c4ccccc4)c3=O)no2)c1	4.1	-5.8	1.3	8.8	.
COc1cccc(OC)c1OCCOc1ccc(C(=O)c2ccccc2)cc1	-3.6	18.0*	-0.2	-7.9	0.9
CC(OC(=O)CNC(=O)C12CC3CC(CC(C3)C1)C2)C(=O)Nc1ccc(S(N)(=O)=O)cc1 (configuration not stated)	1.5	9.1*	-0.1	-7.7	2.6
COc1cccc(COc2ccccc2C2Nc3ccc(Br)cc3C(=O)N2NC(=O)c2ccncc2)c1 (configuration not stated)	11.9	18.5*	0.8	-5.3	-3.1
C=C(C)C1Cc2c(C)nn(-c3cccc4ccccc34)c2C1 (configuration not stated)	0.4	8.0*	-0.9	-2.7	-2.0
O=C(Cc1ccccc1)N/N=C/c1ccc([N+](=O)[O-])s1	3.4	7.9*	1.7	-5.9	0.7
CCOC(=O)CSc1nnc(-c2nnc(SCC(=O)OCC)n2CC)n1CC	-2.1	7.7*	0.1	0.3	-0.1
Cc1ccc(NC(=O)c2nc[nH]c2C(=O)NCCCCNC(=O)c2[nH]cnc2C(=O)Nc2ccc(C)cc2)cc1	1.6	-2.7	0.3	7.5	.
CCC(=O)Nc1nc(CC(=O)Nc2ccccc2)cs1	-1.3	9.4*	0.0	0.0	0.4
Cc1ccc(/C=N/NS(=O)(=O)c2ccc([N+](=O)[O-])cc2)o1	-0.8	-8.8	0.8	11.2	.
Cc1cc2nc(-c3ccc(SCc4ccccc4C#N)nc3)[nH]c2cc1C	12.4	-2.6	0.9	-10.4	.
SMILES	rCAG binder	MsrA act	MsrA inh	sPLA2-III inh	MsrA act confirm
CN(C)c1nc(C#N)nc(N2CCOCC2)n1	1.1	-4.6	-0.3	-0.8	.
COCc1c(C(=O)OCC(=O)N2c3ccccc3NC(=O)C2(C)C)oc2ccccc12	-4.2	-12.5	1.2	-8.3	.
Cc1ccc(CCNS(=O)(=O)c2cnc[nH]2)cc1	4.6	-1.1	-0.7	-30.9	.
CCOC(=O)C1CCN(S(=O)(=O)c2ccc3c(c2)NC(=O)C(C)S3)CC1 (configuration not stated)	-4.9	0.7	0.3	-2.0	.
COCCN(C(=O)CSc1ncccn1)c1c(N)n(Cc2ccccc2)c(=O)[nH]c1=O	-1.2	-9.5	-0.6	0.5	.
CC(Nc1cc(N2CCNCC2)ccc1[N+](=O)[O-])c1ccccc1 (configuration not stated)	2.4	0.9	2.7	-3.5	.
CCOc1ccc(OCC(=O)Nc2ccc(S(=O)(=O)Nc3cc(C)nc(C)n3)cc2)cc1	16.9	-4.4	0.4	-18.1	.
CC1(C(=O)Nc2ccccc2)CCN1C(=O)Cc1ccc(-c2ccccc2)cc1 (configuration not stated)	2.0	14.2*	0.2	1.5	5.2*
COCCN(C)C(=O)CC1C(=O)NCCN1CC(c1ccccc1)c1ccccc1 (configuration not stated)	-0.2	10.6*	-0.2	-2.4	-2.6
CC(C)C[C@H](NC(=O)N1CC(=O)Nc2ccccc21)C(=O)N[C@@H](C(=O)O)c1ccccc1	2.8	-4.2	-1.0	0.3	.
O=C(c1cc(F)cc2c1OCOC2)N1CCN(c2ccc(F)cc2)CC1	-3.0	-5.9	-0.8	1.6	.
COc1ccc(-c2nnc(-c3cccnc3)o2)cc1OC	0.9	-0.6	1.5	-0.4	.
COCCn1c(-c2ccccc2)nc(=S)c2c1CC(C)(C)OC2	-0.2	-2.8	2.9	2.8	.
Cc1noc(C)c1C(=O)Nc1nnc(-c2ccccc2)s1	2.8	-5.6	4.3	3.4	.
CN(C)c1ccc2nc3ccc(=[N+](C)C)cc-3sc2c1	33.3	22.9*	8.2*	4.1	7.9*
CN(C)S(=O)(=O)c1cccc(NC(=O)Cn2cnc3ccccc3c2=O)c1	1.0	-1.0	-1.4	3.7	.
COc1ccc(/C=C2\N=C(c3ccc(C)cc3)OC2=O)cc1	2.4	-0.1	-0.9	-2.9	.
Cc1ccc(S(=O)(=O)NC2c3cccc4cccc(c34)C2Sc2nncn2C)cc1 (configuration not stated)	-0.7	14.9*	0.2	7.1	-0.5
O=C1/C(=C/c2cccnc2)SC(=S)N1NS(=O)(=O)c1ccccc1	13.7	-4.7	3.0	-4.7	.
Cc1cc(OCC(=O)Nc2nnc(C3CC3)s2)ccc1C(C)C	0.1	10.9*	-1.2	0.6	-2.1
CC(=O)N1CCc2cc(N=NC3=C(O)CCCC3=O)ccc21	-7.9	8.7*	2.1	4.9	-1.0
Cc1nn(-c2ccccc2)c(C)c1NC(=O)COC(=O)c1ccc(Cl)c(N)c1	-2.6	-4.0	-0.4	1.0	.
COc1ccc2[nH]c3c(c2c1)CCC/C3=N\N	1.9	-1.8	0.7	8.3	.
COc1cccc(C(=O)NCC2CCCN(C3CCCCC3)C2)c1OC (configuration not stated)	-0.9	0.2	-0.7	2.0	.
O=P(O)(CCc1ccccc1)C(O)c1ccccc1 (configuration not stated)	4.0	-10.3	0.7	5.8	.
CCOc1ccc(-c2nnc(NC3=NCCCCC3)o2)cc1	-0.9	10.2*	0.5	2.8	0.0
CCCCC(=O)NC(c1ccc(N(CC)CC)cc1)c1ccc2cccnc2c1O (configuration not stated)	4.1	-7.0	0.1	14.9	.
COc1ccc(OC)c(N(CC(=O)Nc2cccnc2)S(C)(=O)=O)c1	-3.1	-1.9	-0.5	6.3	.
CN(Cc1ccccc1)C(=O)c1csc([C@@H]2C[C@H](O)[C@@H](CO)O2)n1	-0.1	9.3*	-0.2	1.7	-0.8
